# Test results published in PubChem BioAssay.
# The source made the active and inactive calls. Unless noted, the rule behind the calls is not given here.
# What was measured:
# [1] = compound effects on lung adenocarcinoma cell viability – A549, calcein-AM fluorescence, 48 h, basal, profiling panel (AID 1162); details: higher = more signal; note: test concentration not given here
# [2] = compound effects on differentiated 3T3-L1 adipocyte viability – cell-based, 3T3-L1 adipocytes, calcein-AM fluorescence, 48 h, basal, profiling panel (AID 1163); details: 3T3-L1 adipocytes viability, higher = more signal; note: test concentration not given here
# [3] = compound effects on hepatocellular carcinoma cell viability – HepG2, calcein-AM fluorescence, 48 h, basal, profiling panel (AID 1164); details: higher = more signal; note: test concentration not given here
# [4] = compound effects on multiple myeloma cell viability – MM1S, calcein-AM fluorescence, 48 h, basal, profiling panel (AID 1165); details: higher = more signal;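 note: viability of MM1S multiple myeloma cells under basal unstimulated conditions; test concentration not given here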
# [5] = calcein-AM signal in unstimulated myeloma cells – cell-based, calcein-AM fluorescence, 48 h, PK04 Diversity Set, profiling panel (AID 1166); details: RPMI8226 myeloma viability, higher = more signal;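 note: cells grown under basal conditions without added stimulus; test concentration not given here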
# [6] = JC-1 mitochondrial signal, unstimulated HepG2 cells – cell-based, JC-1 fluorescence, 24 h, 100 nL compound, profiling panel (AID 1167); details: HepG2 mitochondrial potential, higher = more signal; note: test concentration not given here
# [7] = JC-1 mitochondrial signal, unstimulated adipocytes – cell-based, JC-1 fluorescence, 3T3-L1 adipocytes, 24 h, 100 nL compound, profiling panel (AID 1168); details: JC-1 mitochondrial fluorescence, higher = more signal, called active from +8 up or from −8 down; note: test concentration not given here
# [8] = JC-1 mitochondrial signal, unstimulated myeloma cells – cell-based, JC-1 fluorescence, RPMI8226, 24 h, 100 nL compound, profiling panel (AID 1169); details: JC-1 mitochondrial potential fluorescence, higher = more signal; note: test concentration not given here
# [9] = JC-1 mitochondrial signal, unstimulated MM1S myeloma – cell-based, JC-1 fluorescence, 24 h, 100 nL compound, profiling panel (AID 1170); details: MM1S mitochondrial potential, higher = more signal; note: test concentration not given here
# [10] = resazurin metabolic signal in A549 cells – cell-based, resazurin fluorescence, 24 h, PK04 Diversity Set, profiling panel (AID 1171); details: A549 viability, higher = more signal, called active from +8 up or from −8 down; note: test concentration not given here
# [11] = resazurin metabolic signal in HepG2 cells – cell-based, resazurin fluorescence, 24 h, PK04 Diversity Set, profiling panel (AID 1172); details: HepG2 viability, higher = more signal; note: test concentration not given here
# [12] = budding yeast growth changes without added modifier – OD600, strain BY4716, 24 h, basal condition, primary screen (AID 1173); details: S. cerevisiae BY4716 growth, OD600, 24 h; higher = more signal, called active from +8 up or from −8 down
# [13] = viability profiling in MM1S myeloma cells – cell-based, resazurin fluorescence, basal, 24 h, PK04 Diversity Set, profiling panel (AID 1174); details: higher = more signal, called active from +8 up or from −8 down; note: test concentration not given here
# [14] = target: Dihydroorotate dehydrogenase (quinone), mitochondrial (Plasmodium falciparum (isolate 3D7)) (UniProt Q08210); test: inhibition of P. falciparum DHODH – biochemical, C-terminal His tag, absorbance 600 nm, primary screen (AID 1175); details: PfDHODH enzyme, DCIP absorbance 600 nm; higher = more signal, called active from +8 up or from −8 down;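 note: recombinant parasite enzyme with a five histidine tag at its C terminus; test concentration not given here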
# [15] = inhibition of PAO1 biofilm formation – strain PAO1, LB-PBS medium, absorbance 600 nm, primary screen (AID 1176); note: test concentration not given here; details: P. aeruginosa PAO1 growth/biofilm, A600, 12 h; higher = more signal
# [16] = growth modulation of vineyard yeast isolate – strain RM11-1a, OD600, basal, 24 h, primary screen (AID 1177);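 note: cultures grown under basal conditions with no added stressor; test concentration not given here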; details: S. cerevisiae RM11-1a growth, OD600, 24 h; higher = more signal, called active from +8 up or from −8 down
# [17] = growth of efflux-deficient E. coli DRC39 – strain DRC39, OD650, 24 h, E. coli filamentation inducers, primary screen (AID 1178);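 note: growth measured as culture turbidity by optical density at 650 nm; test concentration not given here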; details: E. coli DRC39 acrAB, higher = more signal, called active from +8 up or from −8 down
# [18] = growth of efflux-deficient E. coli DRC39 – strain DRC39, OD650, 48 h, E. coli filamentation inducers, primary screen (AID 1179);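 note: screen aims at cell division blockers that make cells filament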; details: E. coli DRC39 delta-acrAB growth, higher = more signal, called active from +8 up or from −8 down
# [19] = viability profiling in RPMI8226 myeloma cells – cell-based, resazurin fluorescence, basal, 24 h, PK04 Diversity Set, profiling panel (AID 1180); details: higher = more signal;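 note: RPMI8826 multiple myeloma cell line at 5000 cells per well; test concentration not given here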
# [20] = target: E3 ubiquitin-protein ligase XIAP (Homo sapiens) (UniProt P98170); test: small molecules binding XIAP protein – biophysical, small-molecule microarray, fluorescence 635 nm, primary screen (AID 1181); details: higher = more signal;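 note: score merges 667 nm emission and signal to noise over triplicate slides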
# E3 ubiquitin-protein ligase XIAP (Homo sapiens), sequence (P98170 whole entry, looked up): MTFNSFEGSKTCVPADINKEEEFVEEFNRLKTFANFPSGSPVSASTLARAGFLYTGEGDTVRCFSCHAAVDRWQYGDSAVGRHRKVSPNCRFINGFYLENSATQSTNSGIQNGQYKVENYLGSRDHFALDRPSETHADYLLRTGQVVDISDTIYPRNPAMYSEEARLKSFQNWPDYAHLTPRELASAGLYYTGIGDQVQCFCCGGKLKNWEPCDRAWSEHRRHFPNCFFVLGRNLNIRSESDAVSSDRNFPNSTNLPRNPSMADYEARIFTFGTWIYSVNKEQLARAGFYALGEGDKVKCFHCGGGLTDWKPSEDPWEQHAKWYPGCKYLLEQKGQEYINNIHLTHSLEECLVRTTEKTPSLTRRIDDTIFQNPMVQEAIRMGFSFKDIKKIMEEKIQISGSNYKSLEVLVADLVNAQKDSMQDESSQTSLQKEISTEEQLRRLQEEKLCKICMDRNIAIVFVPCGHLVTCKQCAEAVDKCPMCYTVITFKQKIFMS
# Dihydroorotate dehydrogenase (quinone), mitochondrial (Plasmodium falciparum (isolate 3D7)), sequence (Q08210 whole entry, looked up): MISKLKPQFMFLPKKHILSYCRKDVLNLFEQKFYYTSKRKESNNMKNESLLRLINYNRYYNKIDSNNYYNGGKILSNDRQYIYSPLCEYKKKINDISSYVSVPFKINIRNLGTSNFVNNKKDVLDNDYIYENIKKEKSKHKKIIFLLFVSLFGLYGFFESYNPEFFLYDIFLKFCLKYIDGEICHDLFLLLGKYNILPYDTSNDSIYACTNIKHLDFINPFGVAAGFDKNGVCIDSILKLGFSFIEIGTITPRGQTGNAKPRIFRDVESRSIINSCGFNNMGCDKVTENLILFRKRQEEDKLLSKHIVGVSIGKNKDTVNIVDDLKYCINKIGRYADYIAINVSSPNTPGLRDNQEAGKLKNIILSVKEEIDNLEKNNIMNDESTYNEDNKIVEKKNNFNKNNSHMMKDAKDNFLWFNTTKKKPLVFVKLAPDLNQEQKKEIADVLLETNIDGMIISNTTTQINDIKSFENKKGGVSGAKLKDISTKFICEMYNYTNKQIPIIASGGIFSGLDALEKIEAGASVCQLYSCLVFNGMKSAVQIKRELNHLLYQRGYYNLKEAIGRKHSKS
SMILES,z-score [1],z-score [2],z-score [3],z-score [4],z-score [5],z-score [6],z-score [7],z-score [8],z-score [9],z-score [10],z-score [11],z-score [12],z-score [13],composite z-score [14],z-score [15],z-score [16],z-score [17],z-score [18],z-score [19],composite z-score [20]
CC(C)C(CO)N1C(=O)[C@@H]2[C@H]3C(=O)OCC=C[C@H]3OC23C=CCN(c2ccc(Cl)cc2)C(=O)[C@@H]13 (stereo not given in full),-0.713,0.556,0.813,1.04,-0.356,0.465,0.959 (inactive),-0.212,0.497,0.504 (inactive),-0.0883,0.646 (inactive),0.679 (inactive),1.13 (inactive),-1.13 (inactive),1.48 (inactive),0.969 (inactive),0.646 (inactive),1.08,-0.21
O=C1C2C=CC(C(O)c3ccco3)N(Nc3ccccc3F)C2C(=O)N1c1ccccc1 (stereo not given),-0.356,-0.912,-0.0718,-0.142,0.243,-1.27,-0.346 (inactive),-0.201,0.128,0.279 (inactive),0.162,-0.258 (inactive),-0.936 (inactive),0.334 (inactive),1.04 (inactive),0.101 (inactive),-0.887 (inactive),-0.921 (inactive),-0.684,0.318
O=C1N(Cc2ccccc2)c2ccccc2C[C@]12N=C(c1ccc(OCCCO)cc1)O[C@@H]2c1ccccc1,-1.25,-0.372,-3.54,-2.32,-3.88,-1.05,0.162 (inactive),-1.22,-2.58,-2.07 (inactive),-0.658,0.0989 (inactive),-2.55 (inactive),0.581 (inactive),1.58 (inactive),1.29 (inactive),0.223 (inactive),-0.2 (inactive),-2.6,-0.135
C=CCNC(=O)[C@H]1[C@@H]2C(=O)O[C@@H](c3ccccc3)[C@@H](c3ccccc3)N2[C@@H](c2ccccc2OCCO)[C@]12C(=O)N(C(=O)OCCOC)c1ccc(C#CC3(O)CCCCCC3)cc12,-0.293,0.905,-0.0307,-3.15,-4.56,-0.341,1.18 (inactive),-1.14,-1.7,-2.4 (inactive),-0.536,-0.0911 (inactive),-3.39 (inactive),-1.12 (inactive),2.42 (inactive),0.0382 (inactive),0.0979 (inactive),0.975 (inactive),-4.17,-0.259
COCCOC(=O)N1C(=O)[C@@]2(c3cc(C#CC4=CCCCC4)ccc31)[C@H](C(=O)Nc1nc3ccccc3s1)[C@H]1C(=O)O[C@H](c3ccccc3)[C@H](c3ccccc3)N1[C@@H]2c1ccc(O)cc1,0.427,0.217,0.0981,-1.79,-1.62,-3.16,-0.762 (inactive),-0.404,-0.54,-0.353 (inactive),-0.263,-0.344 (inactive),-0.679 (inactive),0.347 (inactive),0.766 (inactive),-0.145 (inactive),-0.469 (inactive),-0.765 (inactive),-0.527,-0.138
COCCCNC(=O)[C@@H]1c2ccccc2C(=O)N(C(C)C)[C@H]1c1ccc(CO)cc1,0.0112,0.534,-0.244,-0.288,-0.0405,-0.106,-0.409 (inactive),-0.0966,0.942,0.167 (inactive),-0.388,0.214 (inactive),0.054 (inactive),0.367 (inactive),0.168 (inactive),1.03 (inactive),0.0099 (inactive),-0.525 (inactive),-0.0303,-0.127
C#CCN(Cc1ccccc1Br)[C@H](/C=C/c1ccccc1)[C@@H](O)Cc1ccccc1,-0.892,-0.566,-1.54,-1.63,-3.89,-2.68,-0.694 (inactive),-0.538,0.42,2.3 (inactive),1.71,0.31 (inactive),-0.309 (inactive),0.342 (inactive),-0.0825 (inactive),1.05 (inactive),1.84 (inactive),1.24 (inactive),-0.971,-0.0559
Cc1ccc(C(C)CC(O)C2C=CC3C(=O)N(c4ccccc4)C(=O)C3N2Nc2ccccc2)o1 (stereo not given),-0.0446,0.001,0.179,-0.559,-1.69,-1.64,-0.279 (inactive),-0.178,-1.71,-0.706 (inactive),-1.38,-2.27 (inactive),-1.01 (inactive),-0.478 (inactive),0.574 (inactive),0.184 (inactive),0.1 (inactive),-0.681 (inactive),-0.738,0.254
CCCC=C(CCC)[C@@H](NS(=O)(=O)c1ccc(C(F)(F)F)cc1)c1ccccc1,-0.511,-0.217,-0.832,-0.266,-1.86,-4.98,-0.61 (inactive),-0.519,-1.51,0.221 (inactive),0.281,1.55 (inactive),-0.489 (inactive),0.348 (inactive),1.03 (inactive),1.84 (inactive),-0.763 (inactive),-0.197 (inactive),-0.683,-0.206
C=CCNC(=O)[C@@H]1[C@H]2C(=O)O[C@H](c3ccccc3)[C@H](c3ccccc3)N2[C@H](c2ccc(O)cc2)[C@@]12C(=O)N(C(=O)OCCOC)c1ccc(C#CC3=CCCCC3)cc12,0.145,0.725,0.423,-2.13,-3.66,-1.9,0.889 (inactive),-0.825,-0.627,-0.966 (inactive),-0.411,0.0346 (inactive),-0.279 (inactive),0.235 (inactive),1.26 (inactive),0.891 (inactive),-0.713 (inactive),-0.277 (inactive),-1.09,-0.0056
CC1CC/C=C\[C@H]2OC34C=CCN(Cc5ccccc5)C(=O)[C@H]3N(C(CO)C(C)C)C(=O)[C@@H]4C2C(=O)O1 (stereo not given in full),0.743,0.493,0.539,0.947,0.847,-0.213,0.000812 (inactive),-0.795,-0.0133,0.0401 (inactive),0.145,0.325 (inactive),0.325 (inactive),-0.841 (inactive),0.205 (inactive),0.558 (inactive),0.426 (inactive),0.523 (inactive),0.775,-0.211
COC(=O)C1=CC(CCCO)=CC(c2cccs2)N(C)C=C1C(=O)OC (stereo not given),-0.253,0.483,-0.818,0.347,0.959,-0.386,-0.195 (inactive),-0.294,0.549,-0.28 (inactive),-0.86,0.856 (inactive),-0.482 (inactive),0.75 (inactive),0.462 (inactive),1.13 (inactive),-0.187 (inactive),-0.532 (inactive),0.0222,0.212
COc1ccc(C#Cc2ccc3c(c2)[C@]2(C(=O)N3)[C@H](C(=O)O)[C@H]3C(=O)O[C@H](c4ccccc4)[C@H](c4ccccc4)N3[C@@H]2c2ccc(O)cc2)cc1,-0.483,1.65,-0.176,-2.61,-3.91,-3.99,-1.15 (inactive),-0.85,-0.623,0.199 (inactive),-0.704,-1.07 (inactive),0.239 (inactive),-4.06 (inactive),0.381 (inactive),0.128 (inactive),-0.0897 (inactive),-0.94 (inactive),-0.152,-0.209
O=C(NCc1ccc(F)cc1)[C@H]1C[C@H]2C(=O)NCC(=O)N2[C@H]1c1ccc(O)cc1,0.139,-0.218,-0.457,-1.49,0.461,0.679,-0.276 (inactive),0.683,0.318,0.54 (inactive),-1.15,0.407 (inactive),0.0901 (inactive),-0.0559 (inactive),-0.0185 (inactive),1.23 (inactive),-0.42 (inactive),-0.806 (inactive),0.18,-0.294
CN(C)C(=O)[C@@]1(Cc2ccccc2CN=[N+]=[N-])N=C(c2ccc(OCCCO)cc2)O[C@H]1c1ccccc1N=[N+]=[N-],-1.63,2,-2.15,-3.03,-3.98,0.129,-0.052 (inactive),-1.08,-0.796,-2.09 (inactive),-0.699,0.37 (inactive),-2.96 (inactive),1.3 (inactive),0.522 (inactive),1.22 (inactive),0.776 (inactive),-0.893 (inactive),-3.85,0.202
COc1cc(NN2C(C(O)c3cc(OC)c(OC)c(OC)c3)C=CC3C(=O)N(C)C(=O)C32)cc(OC)c1OC (stereo not given),-0.991,-0.919,-0.122,-0.147,-0.176,-1.09,-1.04 (inactive),0.729,-0.417,-0.4 (inactive),-0.177,0.712 (inactive),-0.464 (inactive),-1.27 (inactive),0.366 (inactive),0.276 (inactive),-0.0468 (inactive),0.179 (inactive),-0.97,-0.144
CCOC(=O)C=Cc1cccc(C)c1O,-0.877,0.407,-0.833,-0.536,-0.731,-0.768,-0.0308 (inactive),-0.642,-1.16,-0.871 (inactive),-0.156,-10.7 (active),-0.753 (inactive),-0.892 (inactive),0.0236 (inactive),-4.67 (inactive),0.0457 (inactive),-0.944 (inactive),-0.529,0.0533
CCOC(=O)C[C@H]1[C@H](OC(=O)Cc2ccc3c(c2)OCO3)[C@@H](NC(=O)c2ccc3ccccc3n2)c2cc(OCCCO)ccc2N1C(=O)c1ccc2ccccc2n1,5.35,1.03,1.83,-1.01,0.121,2.81,0.413 (inactive),0.362,0.981,-0.387 (inactive),0.482,-1.22 (inactive),-0.145 (inactive),-0.574 (inactive),0.325 (inactive),-2.19 (inactive),2.08 (inactive),1.57 (inactive),-0.172,-0.0773
